# Source: PubChem
# Spn PMK inh = blocks S. pneumoniae phosphomevalonate kinase. purified PMK, PK/LDH-coupled NADH absorbance 340 nm. inhibition, % at 10 µM. 65,000 tested, 0.49% active. AID 539;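 active means top-ranked compounds by inhibition in the single 10 µM screen, taking a fixed number of the strongest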;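 further: 0% = full reaction with DMSO carrier and 100% = background rate without enzyme reaction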
# NADH coupling = inhibitors of enzymes used to reach an NAD/NADH endpoint; AID 774; IC50, µM (top dose mostly 10 µM), without a hit: at the top dose inhibition; coupled PK/LDH NADH assays, four targets; 65,000 tested, 0.02% active;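 active means single-dose screening hits from any of four coupled enzyme assays that gave an IC50 when retested across doses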;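 further: the DPM-DC format reads NADH fluorescence rather than 340 nm absorbance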
# DPM-DC inhibit = blocks S. pneumoniae diphosphomevalonate decarboxylase; purified DPM-DC, PK/LDH coupled NADH fluorescence; calls only at 10 µM; 65,000 tested, 0.49% active;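 active means the 320 compounds with the highest percent inhibition in the single-dose primary screen, excluding strongly autofluorescent ones, cut at about 32% in these data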;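 further: kinetic rate of NADH fluorescence loss reporting ADP formed by the decarboxylase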
# Spn MK inh = inhibitors of Streptococcus pneumoniae mevalonate kinase; purified MK, PK/LDH-coupled NADH absorbance 340 nm; inhibition, % at 10 µM; 65,000 tested, 0.48% active;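 active means ranked among the strongest by inhibition in the single 10 µM screen, a fixed top-ranked set picked for dose follow-up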
# Fluor 339 460 = intrinsic fluorescence of library compounds, ex339/em460 – biochemical, MLSMR library, data from DPM-DC assay, artefact control, profiling panel; compound autofluorescence, ex339/em460 nm, NADH buffer; hits give high values; 1 = no-compound wells, NADH background; fluorescence fold increase at 10 µM; 65,000 tested, 5.5% active;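 active means at 10 µM, mean starting fluorescence two-fold or more over control wells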;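 further: signal is the first read of a kinetic run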
# Abs 340nm = compound absorbs light at 340 nm; compound absorbance at 340 nm, fold over control; fold change at 10 µM; 65,000 tested, under 10 active; AID 708;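 active means at 10 µM dose, initial 340 nm absorbance at least 2 fold that of control wells; inactive means change under 2 fold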;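 further: initial absorbance extrapolated from kinetic A340 decline of NADH oxidation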
# Active calls of the source: *; i = inactive; . = no result given; + = active, no number. Most compounds without a hit are left out; they make up all but 6.8% or so of the library.
SMILES,Spn PMK inh,NADH coupling,DPM-DC inhibit,Spn MK inh,Fluor 339 460,Abs 340nm
COc1ccc(CC(=O)Nc2ccc(N3CCN(c4ccc(OC)cc4)CC3)c(C#N)c2)cc1,12.0,12.0%,i,6.0,2.16*,0.99
COc1ccc(N2CCN(C(=O)c3ccc(CNc4c(N5CCOCC5)c(=O)c4=O)cc3)CC2)cc1,4.0,4.0%,i,8.0,1.07,1.06
CCOc1ccc(-c2nnc(SCC(=O)N3CCN(c4ccccc4)CC3)o2)cc1,26.0*,4.0%,i,11.0,1.05,1.01
O=C(Nc1nnc(-c2ccc3c(c2)OCCO3)o1)c1ccc(Cc2ccccc2)cc1,9.0,5.0%,.,0.0,2.11*,1.14
Cc1cccc(CNC(=O)c2ccccc2N)c1,4.0,5.0%,.,6.0,3.62*,1.08
O=C(c1cccn2c(=O)c3cc(Cl)ccc3nc12)N1CCOCC1,13.0,2.0%,.,1.0,3.34*,1.05
CCN(CC)C(=O)C1CCCN(Cc2ccccc2F)C1 (centres undefined),0.0,10.0%,i,31.0,1.07,1.05
CC(Sc1nnc(-c2cc3ccccc3o2)n1-c1ccccc1)C(=O)O (centres undefined),3.0,2.0%,i,3.0,1.09,1
O=C(c1ccc2c3c(cccc13)CC2)N1CCN(c2ncccn2)CC1,7.0,5.0%,i,8.0,1.14,1.01
CCc1cc2c(=O)c(-c3nc4ccccc4n3C)c(C)oc2c(CN2CCN(CCO)CC2)c1O,0.0,3.0%,.,6.0,2.23*,1.16
COc1ccccc1-n1c(CNc2c(C)cccc2C)nnc1SCC(=O)N1CCOCC1,8.0,7.0%,i,7.0,1.04,1.01
Cc1ccnc(SCCn2c(Br)nc3c2c(=O)n(C)c(=O)n3C)n1,9.0,6.0%,i,8.0,1.1,1.02
Cc1ccc2oc(=O)c3cnn(CC(=O)NC4CCCCC4C)c3c2c1 (centres undefined),10.0,7.0%,i,8.0,1,1.02
COc1cccc2sc(Nc3nnc(-c4ccccc4Cl)o3)nc12,5.0,9.0%,i,0.0,1.56,1.15
CCc1c(C)c2cc(Cl)c(O)c(CN(CC)CC)c2oc1=O,6.0,6.0%,.,6.0,3.7*,1.08
COc1cc(NC(=O)c2cccs2)c(OC)cc1NC(=O)CCn1nnc2ccccc21,5.0,5.0%,i,8.0,1.07,1.03
CCOC(=O)c1ccc(NC(=O)c2nccnc2C(=O)O)cc1,0.0,0.0%,i,1.0,1.08,1.09
COc1ccc(N2CCN(c3ccc(NC(=O)c4ccc5c(c4)OCO5)cc3C#N)CC2)cc1,10.0,7.0%,i,7.0,1.86,1
Cn1ccnc1Sc1nc2ccccc2nc1NS(=O)(=O)c1ccccc1,18.0,6.0%,i,0.0,1.15,1.07
COCCNc1oc(-c2ccccc2Cl)nc1C#N,6.0,8.0%,i,5.0,1.67,1.06
CC1=C(C(=O)Nc2ccccc2)C(c2ccc3c(c2)OCO3)C2=C(CCCC2=O)N1 (centres undefined),5.0,7.0%,i,4.0,2.22*,1.12
Cc1ccc(C(=O)NCC(=O)OCC(=O)c2c(N)n(C)c(=O)n(C)c2=O)s1,8.0,3.0%,i,0.0,1.09,1.01
CCOc1c(C)cc2[nH]c(CCC(=O)O)nc2c1C,11.0,3.0%,i,2.0,1.08,0.98
COc1cc2cc(CN(C(=O)NC3CCCCC3)C3CCCC3)c(=O)[nH]c2cc1OC,12.0,11.0%,.,9.0,3.87*,1.13
COc1ccc(OC)c(NC(=O)c2c(NC(=O)CNCc3ccco3)sc3c2CCC3)c1,0.0,0.0%,.,0.0,2.29*,1.06
SMILES,Spn PMK inh,NADH coupling,DPM-DC inhibit,Spn MK inh,Fluor 339 460,Abs 340nm
Cn1c(C(=O)NCCC2=CCCCC2)cc2c(=O)n3ccccc3nc21,9.0,3.0%,.,5.0,3.46*,1.02
COc1cc(S(=O)(=O)N(C)C)ccc1F,1.0,3.0%,i,5.0,1.04,1
Cc1ccc(-c2cc(C(=O)NCc3ccco3)c3ccccc3n2)o1,6.0,9.0%,.,11.0,4.94*,1.06
Cc1oc2c(C)c3oc(=O)c4c(c3cc2c1C)CCC4,6.0,4.0%,i,5.0,1.74,1.08
COc1ccc(Cl)c(Cn2c(NCCCO)nc3c2c(=O)n(C)c(=O)n3C)c1,13.0,9.0%,i,13.0,1.08,0.97
O=S(=O)(Cc1ccccc1)N1CCc2ccccc21,0.0,2.0%,i,5.0,1.14,1.04
CCS(=O)(=O)NCC(c1cccnc1)N1CCN(c2ccccc2F)CC1 (centres undefined),16.0,6.0%,i,1.0,1.1,1.01
COCC(C)n1c(C)cc(C(=O)COC(=O)c2c(NC(C)=O)sc(C)c2C)c1C (centres undefined),0.0,1.0%,i,3.0,1.16,1.01
COC(=O)c1c(NC(=O)c2nn(C)cc2Cl)sc2c1CCCC2,7.0,4.0%,.,0.0,2.36*,1.04
COC(=O)c1[nH]c2ccc(Cl)cc2c1NC(=O)CCN1CCOCC1,13.0,19.0%,+,11.0,2.06*,1.01
Cn1c(C(=O)NCC2CCCO2)cc2c(=O)n3ccccc3nc21 (centres undefined),9.0,9.0%,.,9.0,5*,1.1
O=c1c(-c2nc3ccccc3o2)c2oc3ccccc3n2c2ccccc12,7.0,4.0%,.,0.0,4.96*,1.15
CC(C)OC(=O)C1C(=O)CC(C)(O)C(C(=O)OC(C)C)C1c1cccnc1 (centres undefined),27.0*,9.0%,i,0.0,1.08,1.01
Cc1ccc(S(=O)(=O)N2CCOCC(=O)NCCOCCNC(=O)COCC2)cc1,0.0,11.0%,+,4.0,1.03,0.99
CC(=O)c1cccc(NC(=O)Nc2cccnc2)c1,3.0,18.0%,+,1.0,0.45,1.01
CCCCNC(=O)c1cn(C)c2ccc(S(=O)(=O)N3CCOCC3)cc2c1=O,7.0,5.0%,i,7.0,1.19,1.06
COc1ccc2[nH]c(=O)c(CN(CCN(C)C)C(=O)NCc3ccccc3)cc2c1,14.0,14.0%,i,8.0,3.76*,1.04
Cc1ccc(-c2csc3nnc(SCC(=O)N4CCN(Cc5ccccc5)CC4)n23)cc1,17.0,8.0%,i,8.0,1.04,0.99
O=S(=O)(c1ccc(S(=O)(=O)N2CCCC2)cc1)N1CCCCCC1,11.0,6.0%,i,0.0,1,1.02
CCOC(=O)CSc1nc(-c2cccs2)nc2c1c(=O)n(C)c(=O)n2C,3.0,5.0%,i,0.0,1.69,1.1
COC(=O)C1=CNC=C(C(=O)OC)C1c1ccc(Cl)cc1,0.0,2.0%,.,3.0,3.84*,1.06
Cc1cc(NC(=O)c2cnc3ccccn3c2=O)no1,15.0,15.0%,i,0.0,3.73*,1.07
CCOc1ccc(-n2c(=O)c3c(C)c(C)sc3n(CC(=O)NCc3ccco3)c2=O)cc1,16.0,7.0%,i,6.0,1.07,1.01
C=COC(=O)CSc1nc(-c2cccs2)ccc1C#N,0.0,3.0%,i,8.0,2.07*,1.1
COc1ccc(-c2csc(NCc3ccco3)n2)cc1C,7.0,6.0%,i,12.0,1.12,1.01
